From PubChem BioAssay
Sampled rows, rich in hits. Any-hit rate of the full collection: about 15%.
ALOX12 inh = ALOX12 (human) lipoxygenase inhibition; purified 12hLO, xylenol orange hydroperoxide absorbance; 580,000 compounds, 1.1% hits; Potency, µM (top dose mostly 108 µM), for inactives: at the highest dose activity change, negative = inhibition, hits mostly inhibitors
Target sequence (P18054 whole entry, looked up): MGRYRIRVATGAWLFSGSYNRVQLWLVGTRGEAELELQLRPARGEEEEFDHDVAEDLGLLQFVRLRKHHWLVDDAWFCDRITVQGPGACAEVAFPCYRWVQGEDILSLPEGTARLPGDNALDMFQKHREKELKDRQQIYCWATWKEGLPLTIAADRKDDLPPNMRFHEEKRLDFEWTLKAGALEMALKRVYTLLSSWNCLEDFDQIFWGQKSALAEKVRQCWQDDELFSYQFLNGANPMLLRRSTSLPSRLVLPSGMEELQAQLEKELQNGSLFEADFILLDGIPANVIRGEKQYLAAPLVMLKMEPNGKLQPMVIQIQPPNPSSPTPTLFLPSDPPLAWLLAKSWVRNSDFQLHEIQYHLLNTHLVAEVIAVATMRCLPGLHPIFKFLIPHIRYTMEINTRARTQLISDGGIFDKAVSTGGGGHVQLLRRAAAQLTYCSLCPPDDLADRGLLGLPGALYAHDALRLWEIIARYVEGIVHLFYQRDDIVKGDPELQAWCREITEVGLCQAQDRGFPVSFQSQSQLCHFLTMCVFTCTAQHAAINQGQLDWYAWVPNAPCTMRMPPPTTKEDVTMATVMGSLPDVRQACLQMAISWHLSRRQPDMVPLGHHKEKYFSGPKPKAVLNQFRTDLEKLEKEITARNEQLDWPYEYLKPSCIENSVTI
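Purified human 12hLO (150 nM final) in 25 mM Hepes, 0.01% Triton X-100, pH 7.0 was preincubated 15 min at room temperature with compound. Then 40 uM arachidonic acid was added, 30 min. Hydroperoxide was read by Fe-XO absorbance ratio 573/405 nm.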
DT40 TDP1 no CPT = qHTS for Inhibitors of human tyrosyl-DNA phosphodiesterase 1 (TDP1): qHTS in cells in absence of CPT | Potency, µM (doses to about 46.2 µM), for inactives: at the top dose activity change, negative = growth inhibition, most hits filed as inhibitors | 420,000 compounds, 15% hits | DT40 Tdp1-/- hTDP1 cells, no CPT, ATP luminescence, 48 h; note: nearly all actives have a fitted effect of over 55% in size
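Growth kinetics read by CellTiter-Glo luminescence after ≥48 hr at 37 °C. Cells: DT40 Tdp1-/- stably carrying human TDP1, 400 per well, compound exposure in the absence of CPT (DMSO vehicle).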
RORg inh = inhibitors of mouse ROR gamma transcriptional activity; P51450; Drosophila S2 Gal4-RORgamma UAS-luciferase reporter, 20 h; Potency, µM (series often up to 53.6 µM), for inactives: top-dose activity change, negative = inhibition, most hits filed as inhibitors; 310,000 compounds, 5.4% hits; AID 2551; note: nearly all actives have a fitted effect of over 60% in size
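Drosophila S2 cells stably expressing Gal4-DBD/mouse RORγ fusion under metallothionein promoter plus UAS-luciferase; compound 1 h, then 700 uM CuSO4 induction for 20 h at ambient temperature; inhibition read as reduced luminescence.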
ELG1 DNA repair = inhibitors of ELG1-dependent DNA repair in HEK293T cells; HEK293T ELG1-luciferase reporter, luminescence, 16 h; DNA damage induced by 5-fluorouridine; Potency, µM (series often up to 46.1 µM), without a hit: top-dose activity change, negative = inhibition, hits mostly inhibitors; 330,000 compounds, 2.3% hits; note: nearly all actives have a fitted effect of over 55% in size
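Overnight (16 hr) co-exposure of 2,000 cells/well to 5-fluorouridine and compound at 37 °C preceded detection. Luciferase was quantified via ONE-Glo luminescence; loss of signal denotes inhibition.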
VP16 counter = inhibits Gal4-VP16 luciferase reporter, ROR gamma counter-screen; Drosophila S2 Gal4-VP16 UAS-luciferase, luminescence, 20 h; Potency, µM (highest dose often 53.6 µM), without a hit: at the highest dose activity, negative = inhibition, usual class: inhibitors; 310,000 compounds, 3.5% hits;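 note: Gal4-VP16 expression switched on by copper sulfate through the metallothionein promoter; nearly all actives have a fitted effect of over 50% in size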
TDP1 cell CPT = growth inhibition of DT40 Tdp1-/-;hTDP1 cells with camptothecin (screen for TDP1 inhibitors); chicken DT40 Tdp1-/-;hTDP1 cells + 20 nM CPT, ATP luminescence, 48 h; Potency, µM (titrated, usually from 46.2 µM), inactives show at the top dose activity change, negative = growth inhibition, actives largely listed as inhibitors; 420,000 compounds, 12% hits; note: nearly all actives have a fitted effect of over 55% in size
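Cell growth measured by CellTiter-Glo luminescence after a minimum 48 h, 37 C compound exposure with 20 nM CPT in Tdp1-knockout DT40 cells stably expressing hTDP1, seeded 400/well; qHTS titration format.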
* marks the source's active call; other numbers are inactive results; i = inactive; ? = inconclusive; . = not tested or not shown; [ ] = another dose, or the depositor's remark. Calls come from the whole dose curve; as a rule, active = well fitted curve in the direction sought with a large enough effect; inconclusive = small, poorly fitted or top-dose-only effect, or another doubt; inactive = no such curve, though single readings can be large; an effect the other way counts as inactive or inconclusive. % is set by controls: 0 for no effect and ±100 for the full control effect; potency is the fitted concentration of half-maximal effect.

SMILES | ALOX12 inh | DT40 TDP1 no CPT | RORg inh | ELG1 DNA repair | VP16 counter | TDP1 cell CPT
Cc1ccc2c(C)c(CCC(=O)Nc3cccc(Cl)c3)c(=O)oc2c1 | -27.8% | . | . | . | . | .
CN(C)CCCNC(=O)c1nc(-c2cccc3[nH]ccc23)no1 | 11.7% | . | . | . | . | .
COc1ccc(C)cc1NC(=O)c1ccc2c(c1)N(C)C1CCCN1C2=O (stereo not given) | 16.1% | . | . | . | . | .
Cc1ccc(CNc2ncnc3c2nc2n3CCCC2)cc1 | -9.8% | ? | . | . | . | ?
COc1ccccc1C(CNC(=O)c1oc2ccccc2c1C)N1CCCC1 (stereo not given) | -6.7% | 23.1µM* | . | -20.5% | . | ?
Cc1cc(C)n2c(Nc3c(C)cccc3C)c(-c3ccsc3)nc2n1 | 1.5% | -19.9% | . | . | . | ?
CC(=O)NNC(=S)Nc1ccccc1C(F)(F)F | 66.7% | . | . | . | . | .
CCOC(=O)C1CCN([C@H]2CS(=O)(=O)C[C@@H]2S(=O)(=O)c2ccc(OC)cc2)CC1 | -24.7% | . | . | . | . | .
Cc1cc(C)nc(Nc2cccc(C(F)(F)F)c2)n1 | ? | -43.4% | 10.3% | -5.5% | 5.0% | -25.2%
COc1ccc(OC)c(CCNC(=O)CCCn2c(=O)c3cccn3c3ccc(F)cc32)c1 | -16.7% | 9.2µM* | . | . | . | 18.4µM*
Cc1ccc(-c2cc(C(F)F)n3ncc(C(=O)N4CCCCC4c4cccnc4)c3n2)cc1 (stereo not given) | 0.7% | ? | 6.6% | 18.3µM* | 4.5% | ?
CCc1nccc(-c2c(-c3ccccc3)ncn2CC(O)c2ccccc2)n1 (stereo not given) | 47.8% | . | . | . | . | .
CCNC(=S)N/N=C/c1ccc(OCC(=O)Nc2ccc(C)cc2)cc1 | 0.0% | -30.0% | 17.8µM* | ? | ? | ?
CC(C)c1cccc(NC(=O)COC(=O)c2ccccc2OCc2cccc(Br)c2)c1 | . | 15.8µM* | . | . | . | ?
CCOc1ccc(C(=O)N/N=C/c2ccc(SC)cc2)cc1 | -4.9% | -19.8% | -34.3% | 2.7% | -18.8% | -4.7%
CCc1ccccc1NC(=O)CCCN1C(=O)CCn2nc(-c3cn(C)c4ccccc34)cc21 | -19.3% | -22.6% | . | . | . | -25.4%
O=C(Cc1ccc(F)cc1)N1CCC2(CC1)NC(=O)N(c1ccccc1Cl)N2 | 1.26µM* | . | . | . | . | .
COc1ccc(CCC(=O)N2[C@@H]3CC[C@H]2CC(NC(=O)c2ccncc2)C3)cc1 (stereo not given in full) | 63.3% | . | . | . | . | .
COc1cc(-c2nc(-c3ccc(NC(=O)c4ccc(Br)o4)cc3)no2)cc(OC)c1OC | -21.2% | 16.4µM* | 36.7% | 10.3µM* | 1.5% | 13µM*
O=S(=O)(c1cccc(Cl)c1)n1c(/C=C/c2ccccc2Cl)nc2ccccc21 | ? | 13µM* | . | . | . | 18.4µM*
Cn1[nH]c(-c2ccccc2)c(/C=N/O)c1=O | 0.5% | 16.4µM* | 3.55µM* | -21.8% | 0.891µM* | ?
Cn1c(=O)c2ccnn2c2ccc(C(=O)NCC3CCN(Cc4cccc(F)c4)CC3)cc21 | -6.3% | . | . | . | . | .
CC(C)OCCCNc1ncnc2c1[nH]c1ccccc12 | 21.5% | 14.1µM* | -0.8%[0.365 µM] | 9.2µM* | . | 8.91µM*
CC1(C)Cc2c(c(=S)nc(-c3ccccc3)n2CCOCCO)CO1 | 96.4% | -17.0% | 2.5% | -0.8% | -3.2% | ?
COc1ccc(/C=C2\N=C(SC)SC2=O)c(OC)c1 | -25.5% | . | . | . | . | .
SMILES | ALOX12 inh | DT40 TDP1 no CPT | RORg inh | ELG1 DNA repair | VP16 counter | TDP1 cell CPT
CC1Cc2ccccc2N1C(=O)CSc1nnc2n1C(C)(C)Cc1ccccc1-2 (stereo not given) | -43.2% | 20.6µM* | -3.1% | ? | -27.4% | 20.6µM*
COc1cc(/C=N/n2cnn(Cc3ccccc3Cl)c2=S)cc(OC)c1OC | -21.9% | ? | 42.5% | 23.1µM* | ? | -28.7%
C=CCC[C@@H](Cc1ccc(F)cc1)C(=O)OC[C@@H](NC(=O)[C@H](CC=C)CC(=O)N(CCO)Cc1ccccc1)c1ccccc1 | -2.3% | ? | . | ? | . | ?
COc1ccc(/C=C/c2nc(C#N)c(NC3CCCCC3)o2)cc1OC | -11.8% | 20.6µM* | . | . | . | 20.6µM*
CC(C)C[C@H]1CN([C@@H](Cc2ccccc2)CN2CCC[C@@H]2CN2C(=O)C(=O)NC[C@@H]2Cc2ccccc2)C(=O)C(=O)N1CCc1ccccc1 | -0.5% | 16.4µM* | . | . | . | 16.4µM*
O=C(CC1(CC2=NS(=O)(=O)c3ccccc3N2)CCCC1)NCCc1ccccc1 | -12.9% | ? | -1.1% | -23.3% | 3.2% | 14.6µM*
CCOc1ccccc1NC(=S)NC1CC2CCC1C2 (stereo not given) | . | 20.6µM* | 2.82µM* | ? | 7.08µM* | ?
CN(c1cccc(NC(=O)c2ccc(Cl)c(S(=O)(=O)N3CCOCC3)c2)c1)S(C)(=O)=O | 0.0% | 11.6µM* | 12.0% | 23.1µM* | 16.9% | ?
CCCNC(=O)c1cc(C2CCCCN2C(=O)c2ccccc2)on1 (stereo not given) | 1.2% | -24.2% | . | . | . | -23.7%
COc1cccc(OC)c1C(=O)NC(=S)N1CCN(c2ccc(C(F)(F)F)cc2[N+](=O)[O-])CC1 | 1.7% | ? | 7.08µM* | -20.3% | 22.4µM* | ?
O=C(NCc1nnc2n1CCN(Cc1cccc(Cl)c1)CC2)c1cccc(F)c1 | -5.2% | 4.11µM* | . | . | . | 5.17µM*
O=c1oc2cc(OCc3nn[nH]n3)ccc2cc1-c1ccc(F)cc1 | -8.8% | . | . | . | . | .
O=C(COc1ncnc2ccc(Br)cc12)Nc1ccccc1 | -8.8% | . | . | . | . | .
CC(=O)Nc1ccc(/C=N/NC(=O)c2cc(-c3ccco3)nc3ccccc23)cc1 | 3.2% | ? | 1.8% | -13.9% | -16.6% | -24.0%
Cc1ccc(SC(CC(=O)c2ccc(F)cc2)C(=O)O)cc1 (stereo not given) | i | 25.9µM* | ? | -10.8% | -72.2% | ?
CCC(C)Sc1nc2c(c(=O)n(C)c(=O)n2C)n1Cc1ccccc1Cl (stereo not given) | -1.5% | . | . | . | . | .
O=C(CCl)N(C/C=C/c1ccccc1)c1ccc2c(c1)OCCO2 | ? | 6.51µM* | 12.6µM* | ? | ? | 3.66µM*
Cc1cccc(NC(=O)c2oc3ccccc3c2NC(=O)c2cc(=O)c3cc(C)ccc3o2)c1 | 18.4% | . | . | . | . | .
N#Cc1c(SCC(=O)N2CCOCC2)nc(N2CCCC2)c2c1CCCC2 | -23.9% | . | . | . | . | .
COCOc1cccc(CN2CCC2(C)C(=O)NCCNC(C)=O)c1 (stereo not given) | 0.5% | 24.3% | . | . | . | 2.1%
CCOC(=O)c1cc(C(=O)c2cccs2)n2ccc(C(C)=O)cc12 | 0.0% | 23.1µM* | -2.3% | ? | 2.9% | ?
CC(=O)N1CCc2cc(S(=O)(=O)N3CCc4ccccc4C3)ccc21 | -11.6% | ? | -1.7% | 13.5% | 0.7% | ?
CCN(CC)c1ccc2c(Cl)c(Br)c(=O)oc2c1 | . | 23.1µM* | ? | ? | 3.98µM* | 18.4µM*
